Measurements published in PubChem BioAssay AID1159614 (National Center for Advancing Translational Sciences (NCATS), 2016).
In all, about 45,000 compounds went through this assay and about 65 (0.1%) were called active. The call rests on the fitted dose curve; in most records, active means well fitted activation curve with a large enough effect; inconclusive means small, poorly fitted or top-dose-only effect; inactive means no such curve, though single readings can be large or run the other way. Shown is part of a subset that was picked to be rich in actives.

target: Galactocerebrosidase (Homo sapiens) (UniProt P54803); assay: A Novel Cell-Based Assay to Identify Small Molecules for B -Galactocerebrosidase; details: 145M-Twi-hGALC-G270D cells (Twitcher mouse brain line with human GALC G270D), HMU-beta-Gal fluorescence, 48 h; series mostly up to 57.5 µM; further: nearly all actives have a fitted effect of over 65% in size
Sequence (P54803 whole entry G286D): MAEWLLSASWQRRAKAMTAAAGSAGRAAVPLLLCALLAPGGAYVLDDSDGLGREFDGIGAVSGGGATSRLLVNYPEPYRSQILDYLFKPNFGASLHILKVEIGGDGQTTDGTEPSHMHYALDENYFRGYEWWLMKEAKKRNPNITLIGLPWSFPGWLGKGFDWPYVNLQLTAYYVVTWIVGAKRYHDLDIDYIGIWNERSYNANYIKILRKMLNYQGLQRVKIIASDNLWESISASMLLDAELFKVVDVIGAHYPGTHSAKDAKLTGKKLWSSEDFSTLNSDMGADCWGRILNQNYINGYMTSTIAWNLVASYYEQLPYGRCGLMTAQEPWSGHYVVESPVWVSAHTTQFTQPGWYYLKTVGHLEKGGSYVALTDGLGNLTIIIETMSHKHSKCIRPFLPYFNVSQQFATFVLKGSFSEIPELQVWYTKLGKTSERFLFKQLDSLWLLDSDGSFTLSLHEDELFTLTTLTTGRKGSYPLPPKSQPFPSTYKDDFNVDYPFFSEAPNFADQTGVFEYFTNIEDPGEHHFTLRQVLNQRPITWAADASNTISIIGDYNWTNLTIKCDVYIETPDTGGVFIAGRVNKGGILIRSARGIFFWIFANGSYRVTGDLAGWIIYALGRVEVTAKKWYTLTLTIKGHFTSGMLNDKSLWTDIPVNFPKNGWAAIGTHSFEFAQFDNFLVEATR
Text: Lysosomal storage diseases (LSDs) are caused by genetic mutations in genes encoding proteins important for normal lysosomal function. Globoid cell leukodystrophy (GLD), mostly known as Krabbe disease, is a prototype of the neurological LSDs caused by deficiency of beta-galactocerebrosidase (GALC). In brain specimens of GLD patients, psychosine levels are substantially elevated. At elevated concentrations, psychosine becomes cytotoxic to neuronal cells, particularly to oligodendrocytes (OLG), neural cells responsible for myelin formation. Therefore, the biochemical disturbances in GLD are manifested by different degrees of brain demyelination resulting in a broad spectrum of neurological manifestations. Most of the FDA-approved therapies are based on enzyme replacement therapeutic (ERT) agents, which treat non-neurological symptoms of Gaucher disease, Fabry disease, few mucopolysaccharidoses and Pompe disease. Unfortunately, in GLD, a primarily neurological LSD, ERT agents, as large molecular weight molecules unable to cross the blood-brain barrier, which makes this an inefficacious therapeutic approach. In GLD, increasing the residual GALC activity just above the critical threshold (~10% of wild type enzymatic activity), the cytotoxic levels of psychosine will be reduced, avoiding the OLGs apoptosis and the subsequent demyelination process. This will translate in disease stabilization and amelioration of GLD patient symptoms.
A cell-based assay in 1,536-well plate format was developed to implement a quantitative high-throughput screening (qHTS) assay using GLD-disease relevant cells to identify small molecules that produce enhancements of the residual enzymatic activity levels of mutants GALC found and prevalent in GLD patients. Compounds that are active may therefore have some therapeutic application for GLD. After the treatment of live cells for a determined period, using a fluorescent GALC specific substrate, the mutant residual GALC activity is measured. This cell-based qTHS assay was used to screen part of the MLPCN library for small molecule able to increase the mutant GALC enzymatic activity. In this assay, increased fluorescent signal corresponds to enhanced levels of mutant GALC residual enzymatic activity. Activation is the desired outcome for this assay.
NIH Chemical Genomics Center [NCGC]
NIH Molecular Libraries Probe Centers Network [MLPCN]
Assay Submitter (PI): Gustavo Maegawa MD,PhD, University of Florida, Gainesville, FL
2)#Two cell lines were established for the assay: 145M-Twi-hGALC-G270D (brain-derived Twitcher cell line stably expressing human GALC-G270D) and 145M-Twi-hGALC-WT (same 145M-Twi stably expressing human GALC wild type). The Twitcher is the murine C57B/6 model for GLD with naturally occurring homozygous nonsense GALC mutation. The 145M-Twi cell line was established at Maegawa lab (Ribbens J et al 2014).
a.#Media: DMEM/F12 (1:1) with 10% fetal bovine-serum (FBS) with penicillin/streptomycin (PS-1X - 100 I.U./mL of penicillin+100 ug/mL of streptomycin).
b.#The 6-Hexadecanoylamino-4-methylumbelliferyl-b-D-galactoside (HMU-B-gal) substrate was prepared as per Wiederschain et al 1992. Using 20-mL borosilicate tubes, 2.20 mg of HMU-b-Gal was added in each tube to prepare substrate-film with a final air-nitrogen stream evaporation to remove all diluent solvents.
c.#The HMUb-Gal substrate buffer consists of 0.2 M Na2HPO4 (sodium phosphate dibasic)/ 0.1 M Citric Acid with the pH adjusted to 5.2 using HCl. Sodium Azide at 0.02% and Sodium Taurocholate (NaTC) at 1 mg/mL were added to this substrate buffer.
d.#The HMU-b-Gal stopping buffer consist of 0.5 M NaHCO3 (sodium bicarbonate) /0.5 M Na2CO3 (sodium carbonate). […] Triton X-100 at 0.25% was added.
4)#Preparation of HMU-b-Gal substrate tubes
Adding 18.6 mL of the HMUb-Gal substrate buffer to each 20-mL tube (2.20 mg of HMU-b-Gal) will reach a concentration of 0.2 mM. Vortex well the tube until the solution is fully homogenized (clear cloudy solution). […]
Potency means the concentration at half of the fitted maximal effect.

Potency, active:
COc1ccc(-c2c(C)c3ccc(O)c(CN4CCCC4)c3oc2=O)cc1OC 39.8 µM

Potency, inactive:
Cc1ccc(-c2nnc3c4ccccc4c(C)nn23)cc1NC(=O)c1cccc(Br)c1
CCOc1ccc(-c2cc3c(=O)n(CC(=O)NCc4ccc(OC)cc4)ccn3n2)cc1
O=C(O)c1c(CNCc2cccc(F)c2)c2ccccc2n1Cc1ccccc1
COc1cccc(NC(=O)CCNS(=O)(=O)c2ccc3c(c2)oc(=O)n3C)c1
CCc1ccc(-n2nc(C)c3c(C)cc(=O)n(CC(=O)Nc4ccc(F)cc4C)c32)cc1
CC(C)(C)C1CCc2c(sc(NC(=O)c3ccccc3F)c2C(=O)N2CCCCC2)C1 (stereo not drawn)
CCOC(=O)c1ccc(-c2ccc(/C=C(\C#N)C(=O)Nc3ccc(C)cc3)o2)cc1
Cc1ccc2cccc(NC(=O)c3ccc(OC(C)C)cc3)c2n1
CCCCOCCOC(=O)c1cccnc1
CCOc1ccccc1NC(=O)CCS(=O)(=O)c1cccc2nsnc12
CCOc1ccc(Nc2nc3c(S(=O)(=O)c4cccc(Cl)c4)nnn3c3ccsc23)cc1
COc1ccc(S(=O)(=O)c2cn(C)c3cc(N4CCCCC4)c(F)cc3c2=O)cc1
O=C(CCS(=O)(=O)c1ccc2c(c1)NC(=O)CO2)Nc1cccc(C(F)(F)F)c1
CC(=O)c1ccc(NC(=O)CSc2nc(-c3ccccc3F)nc3c2c(=O)n(C)c(=O)n3C)cc1
CCOc1ccc(N(CC)S(=O)(=O)N2CCCC(C(=O)Nc3ccc(C(C)=O)cc3)C2)cc1 (stereo not drawn)
CCOC(=O)c1cc2c(=O)n3ccccc3nc2n(CC2CCCO2)c1=NC(=O)c1ccccc1Br (stereo not drawn)
COCCNC(=O)CCCN1C(=O)c2ccccc2Sc2ncccc21
Cc1ccc(O)c(NC(=O)c2cc(-c3ccc(F)cc3)no2)c1
COc1ccc(S(=O)(=O)NCC(c2ccc(N(C)C)cc2)N2CCc3ccccc32)cc1OC (stereo not drawn)
CCc1ccc(NC(=O)CCCc2nnc3n(CCCOC)c(=O)c4sccc4n23)cc1
Cc1ccc2c(c1)-c1c(cnn1CC(=O)Nc1ccccc1C#N)CO2
O=C(NCCc1ccccc1)C(=O)NCC(c1ccco1)S(=O)(=O)c1ccccc1 (stereo not drawn)
CCOC(=O)Cn1c(=O)n(C2CCCCC2)c2nc(-c3cccc(OC)c3)nc(C(N)=O)c21
CCOc1ccc(N(C)S(=O)(=O)c2cc(-c3cnc(C)o3)ccc2OC)cc1
CCc1ccc2ncc3c(-c4ccc(C)cc4)nn(CC(=O)NCc4ccccc4)c3c2c1
COc1ccc(-c2cn3c(n2)sc2cc(C(=O)Nc4ccc(F)cc4)ccc23)cc1
COc1cc(Cl)c(NC(=O)CC(C)S(=O)(=O)c2cc3c(cc2C)NC(=O)CO3)c(OC)c1 (stereo not drawn)
COc1cc(C(=O)NCCS(=O)(=O)N2CCN(c3ccccc3)CC2)cc(OC)c1OC
Nc1ncc(S(=O)(=O)Nc2ccc(OC(F)(F)F)cc2)cn1
Cc1ccc(C)c(Cn2c(CCCNC(=O)C3CCCCC3)nc3ccccc32)c1
COc1ccc(CNC(=O)CC2Oc3ccc(C)cc3NC2=O)cc1 (stereo not drawn)
CCN(CCCNC(=O)CSc1cc(=O)n(C)c2cc(Cl)ccc12)c1cccc(C)c1
COc1ccc(OCC(=O)Nc2cccc(C(=O)OCc3cc(=O)n4nc(C)sc4n3)c2)cc1
NC(=O)C1CCN(C(=O)c2cccc(NC(=O)c3nsc4ccccc34)c2)CC1
Cc1ccccc1C(=O)Nc1nnc(S(=O)(=O)N(C)c2ccc(Cl)cc2)s1
CCCCN(CC)C(=O)c1c[nH]c2ccc(S(=O)(=O)Nc3cccc(OC)c3)cc2c1=O
Cc1c(C(=O)N2CCCC2)oc2c1-c1nn(CC(=O)NCc3ccc(OC(C)C)cc3)cc1CC2
O=C(CN1C(=O)c2cccnc2Oc2ccc(Cl)cc21)NCCc1ccccc1
Cc1cccc(Nc2cc(C)nc(-n3nc(C)cc3C)n2)c1
COC(=O)c1cc(NC(=O)CCc2c(C)nc3c4c(C)cc(C)nc4nn3c2C)cc(C(=O)OC)c1
CCOc1ccc(NC(=O)c2cn(C3CCCCC3)c(=O)c3c2c2ccccc2n3C)cc1
Cc1ccc(Cn2cc(CCC(=O)NCc3ccc(OC(C)C)cc3)c3ccccc32)cc1
CCc1cnc2c(c1SCC(=O)c1ccccc1)c(=O)n(C)c(=O)n2C
Cc1ccccc1OCc1nc2c3cnn(-c4ccccc4F)c3ncn2n1
O=C(Nc1cccc(Cl)c1)c1csnn1
COc1ccc(C2C(=O)N(C3CCCCC3)CC(=O)N2Cc2ccccc2Cl)cc1OC (stereo not drawn)
O=C(Nc1ccc(OC(F)(F)F)cc1)C1CCCN(S(=O)(=O)c2ccc(Br)s2)C1 (stereo not drawn)
COc1ccc(-c2cc(-c3ccc(F)cc3)nc3c2COc2ccccc2-3)cc1
O=C(CCCCn1c(=O)c2ccccc2n(CC(=O)Nc2cccc(C(F)(F)F)c2)c1=O)NCc1ccc2c(c1)OCO2
CC(C)C(=O)Nc1nc2c(s1)CC(C(C)(C)C)CC2 (stereo not drawn)
Cc1ccc(CCNC(=O)C2CCN(c3nnc(-n4cccc4CNc4ccc(C)cc4)s3)CC2)cc1
CCCCCn1c(=O)[nH]c2cc(C(=O)NCCN(C)CCCC)ccc2c1=O
COc1ccc(C)cc1Nc1nc2ccccc2c2nnc(C)n12
Cc1ccc(NC(=O)CSc2nc3ccccc3c3nc(CCn4cncc4C)nn23)cc1F
Cc1ccc(Cl)cc1N1CCN(C(=O)c2cnc3c(-c4ccc(F)cc4)c(C)nn3c2C)CC1
COc1ccccc1/C=C/c1nc(C#N)c(NC(C)c2ccccc2)o1 (stereo not drawn)
CC(=O)N1c2ccccc2CC1C(=O)N1CCN(c2ccc(F)cc2)CC1 (stereo not drawn)
CCN(CC)c1nn2c(=O)c(C(=O)NCCc3ccccc3)cnc2s1
COc1ccc(C2Sc3ccccc3NC3=C2C(=O)c2ccccc23)c(OC)c1OC (stereo not drawn)
CC(=O)Nc1ccc2nc(SCCOc3cc(C)cc(C)c3)sc2c1
Cc1ccc(S(=O)(=O)c2c(Nc3cccc(Cl)c3)sc(C(=O)c3ccc4c(c3)OCO4)c2N)cc1
COc1cc(NC(=O)c2nn(-c3ccc(C)cc3)c(=O)c3c2c2ccccc2n3C)cc(OC)c1OC
CCOC(=O)c1ccccc1NC(=O)c1sc2nc(-c3ccc(F)cc3)cn2c1C
Cc1ccc(Cn2c(CCCNC(=O)C3CCCCC3)nc3ccccc32)cc1
CCc1nccn1S(=O)(=O)c1cc(Br)ccc1Br
COc1ccc(OCCCn2c(C)nc3cc(C)c(C)cc32)cc1
Cc1ccc(-n2ncc3c(=O)n(Cc4cccc(C(F)(F)F)c4)cnc32)cc1C
Cc1ccc2nc(COc3cccc(NC(=O)c4ccccc4Cl)c3)cc(=O)n2c1
COc1ccc(CNC(=O)c2ccc(NC(=O)N3CC4CCCN4c4ccccc43)cc2)cc1 (stereo not drawn)
Cc1ccc(C)c(NC(=O)C2CCCN(S(=O)(=O)c3cn(C)cn3)C2)c1 (stereo not drawn)
COc1cc(Cl)c(C)cc1Nc1nnc(-n2nc(C)cc2C)c2ccccc12
CCOC(=O)c1c(C)n(S(=O)(=O)c2ccc(C)cc2C)c2ccc(NS(=O)(=O)c3ccc(C)cc3C)cc12
COC(=O)/C=C(/C)N
CCn1cc2nc(SCc3cccc(F)c3)n(CCc3ccccc3)c(=O)c2n1
COc1cccc(Cn2c(CNS(=O)(=O)c3ccc(Cl)s3)nc3cccnc32)c1
CCC(=O)N1c2ccccc2CC1C(=O)N1CCN(c2ccccc2)CC1 (stereo not drawn)
COc1cccc(NC(=O)c2ccc3nc(CCc4ccccc4)oc3c2)c1
COc1ccccc1N1CCN(c2ncnc3onc(-c4cccc(Cl)c4)c23)CC1
COc1cccc(C(=O)NC(=O)Nc2ccc(-c3cc(C(F)(F)F)nn3-c3ccccc3)cc2)c1
COc1ccc(-c2ccc(=O)n(CC(=O)Nc3ccc(Br)cc3F)n2)cc1
Fc1ccccc1Oc1ncnc2c1oc1ccccc12
COc1ccc(-c2cn3nc(N4CCCC(C(=O)NCCCOC(C)C)C4)sc3n2)cc1 (stereo not drawn)
CCOC(=O)c1ccc(NC(=O)CCn2cnnn2)cc1
CC(C)(C)OC(=O)N1CCC(c2c(C(=O)Nc3ccc4c(c3)OCO4)cnn2-c2ccccc2)CC1
COc1ccc(Cl)cc1NC(=O)C(C)Sc1nc2c(c(=O)[nH]1)CCCC2 (stereo not drawn)
COC(=O)c1nc(Cl)c(Cl)nc1N
O=C(CSc1oc(-c2ccco2)nc1S(=O)(=O)c1ccccc1)c1ccc(Cl)cc1
O=c1[nH]c2cc(Br)ccc2n2cccc12
CN(Cc1ccccc1)c1ccc(-c2nc(-c3ccccc3)no2)cc1[N+](=O)[O-]
COc1cc(NC(=O)CCn2nc(C)cc2C)cc(OC)c1OC
CCOC(=O)c1c(C)[nH]c(C)c1S(=O)(=O)NCC(=O)NCc1cccc(C)c1
CCOc1ccc(OCC)c(NC(=O)c2cc(C)nc3c2c(C)nn3-c2cccc(Cl)c2C)c1
Cc1ccc(Oc2c(C(F)(F)F)oc3c(CN4CCCCC4)c(O)ccc3c2=O)cc1
COc1ccc(-c2c(C)c3ccc(O)c(CN4CCN(C)CC4)c3oc2=O)cc1OC
O=C(NCc1ccccc1)c1cccc(NC(=O)N2CCSc3ncccc32)c1
CCCCN1C(=O)c2[nH]nc(-c3ccccc3O)c2C1c1cccc(OCc2ccccc2)c1 (stereo not drawn)
O=C(NC1CC(=O)N(c2ccccc2)C1)c1ccco1 (stereo not drawn)
